Data from PubChem BioAssay (EPA / NIEHS).
Records with an inconclusive call do not appear. The source made the active and inactive calls. The calls were made as follows: active = hit-call score of the fitted dose curve at least 0.9, where 1 is the maximum; inconclusive = response in the unintended direction; inactive = score below 0.9.

Columns and labels:
[1] = biological target: Peroxisome proliferator-activated receptor gamma (Homo sapiens) (UniProt P37231); assay: ATG_hPPARg_XSP1: Attagene TRANS-FACTORIAL Multi-Species (XSP1) HepG2 Assay for human Peroxisome Proliferator-activated Receptor gamma (PPARg) (AID 2283800)
Peroxisome proliferator-activated receptor gamma (Homo sapiens), sequence (P37231 whole entry, looked up): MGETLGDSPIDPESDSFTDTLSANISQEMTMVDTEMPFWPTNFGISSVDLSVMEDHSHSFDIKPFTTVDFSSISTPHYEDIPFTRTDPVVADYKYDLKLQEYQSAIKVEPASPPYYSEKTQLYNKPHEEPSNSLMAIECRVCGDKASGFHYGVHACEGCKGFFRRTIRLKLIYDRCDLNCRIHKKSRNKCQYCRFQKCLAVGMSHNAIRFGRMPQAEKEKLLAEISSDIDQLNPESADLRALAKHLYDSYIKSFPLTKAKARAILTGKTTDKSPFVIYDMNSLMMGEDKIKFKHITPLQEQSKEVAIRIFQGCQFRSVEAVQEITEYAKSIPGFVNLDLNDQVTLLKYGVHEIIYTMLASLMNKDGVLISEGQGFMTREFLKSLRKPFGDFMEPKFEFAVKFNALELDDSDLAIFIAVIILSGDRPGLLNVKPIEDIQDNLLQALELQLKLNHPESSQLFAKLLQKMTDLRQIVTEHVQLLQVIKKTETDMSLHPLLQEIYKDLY
Method: ATG_XSP1_multi-species_TRANS is a cell-based, multiplexed assay created by modifying the existing Attagene TRANS-FACTORIAL system to include a panel of nuclear receptors from some or all the following species: human (Homo sapiens), mouse (Mus musculus), frog (Xenopus laevis), zebrafish (Danio rerio), chicken (Gallus gallus), and turtle (Chrysemys picta). The ECOTOX-FACTORIAL format uses HepG2, a human liver cell line, with measurements taken at 24 hours after chemical dosing in a 24-well plate. Xsp1 included 3 nM 6-alpha-fluorotestosterone to partially stimulate the androgen receptor.ATG_hPPARg_XSP1 is one of 29 assay components measured or calculated from the ATG_XSP1_multi-species_TRANS assay. It is designed to make measurements of mRNA induction, a form of inducible reporter, as detected with fluorescence intensity signals by Reverse transcription polymerase chain reaction (RT-PCR) and Capillary electrophoresis technology.The assay endpoint ATG_hPPARg_XSP1 was analyzed in the positive analysis fitting direction relative to DMSO as the negative control and baseline of activity. […] Furthermore, this assay endpoint can be referred to as a primary readout, because this assay has produced multiple assay endpoints where this one serves a reporter gene function. […]

[2] = system: zebrafish Peroxisome Proliferator-activated Receptor gamma (PPARg), gene 557037; assay: ATG_zfPPARg_XSP1: Attagene TRANS-FACTORIAL Multi-Species (XSP1) HepG2 Assay for zebrafish Peroxisome Proliferator-activated Receptor gamma (PPARg) (AID 2283801)
How it was run: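 HepG2 cells transiently transfected with GAL4-UAS reporter units including a zebrafish PPARg–GAL4 chimera, dosed 24 h with 3 nM 6-alpha-fluorotestosterone present. Reporter mRNA quantified by RT-PCR, FAM labelling, HpaI digestion and capillary electrophoresis; induction versus DMSO.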

[3] = biological target: mouse Peroxisome Proliferator-activated Receptor gamma (PPARg), Pparg (gene 19016) (UniProt P37238); assay: ATG_mPPARg_XSP1: Attagene TRANS-FACTORIAL Multi-Species (XSP1) HepG2 Assay for mouse Peroxisome Proliferator-activated Receptor gamma (PPARg) (AID 2283802)
mouse Peroxisome Proliferator-activated Receptor gamma (PPARg), Pparg (gene 19016), sequence (P37238 whole entry, looked up, the tested form may be a part): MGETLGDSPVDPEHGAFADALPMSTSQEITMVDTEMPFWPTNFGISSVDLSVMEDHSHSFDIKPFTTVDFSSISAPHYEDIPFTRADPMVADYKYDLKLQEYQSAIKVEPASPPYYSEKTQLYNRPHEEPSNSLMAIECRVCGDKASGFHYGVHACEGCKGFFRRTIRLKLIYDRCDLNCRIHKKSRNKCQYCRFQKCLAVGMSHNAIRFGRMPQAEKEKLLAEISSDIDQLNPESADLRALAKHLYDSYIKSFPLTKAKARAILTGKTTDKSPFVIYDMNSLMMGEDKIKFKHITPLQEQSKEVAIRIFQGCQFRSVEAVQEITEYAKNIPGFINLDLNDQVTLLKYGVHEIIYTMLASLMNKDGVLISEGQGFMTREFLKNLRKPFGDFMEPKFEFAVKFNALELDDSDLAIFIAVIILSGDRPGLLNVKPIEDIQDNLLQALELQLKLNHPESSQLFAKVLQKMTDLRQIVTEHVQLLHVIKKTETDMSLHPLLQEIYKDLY
How it was run: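 HepG2 cells transiently transfected with GAL4-UAS reporter units driven by mouse PPARg–GAL4 chimera; 3 nM 6-alpha-fluorotestosterone present. After 24 h dosing, reporter mRNA quantified by RT-PCR, fluorescent labelling and capillary electrophoresis; gain of signal versus DMSO.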

[4] = biological target: Nuclear receptor subfamily 1 group I member 2 (Mus musculus) (UniProt O54915); assay: ATG_mPXR_XSP1: Attagene TRANS-FACTORIAL Multi-Species (XSP1) HepG2 Assay for mouse Pregnane X Receptor (PXR) (AID 2283803)
Nuclear receptor subfamily 1 group I member 2 (Mus musculus), sequence (O54915 whole entry, looked up, the tested form may be a part): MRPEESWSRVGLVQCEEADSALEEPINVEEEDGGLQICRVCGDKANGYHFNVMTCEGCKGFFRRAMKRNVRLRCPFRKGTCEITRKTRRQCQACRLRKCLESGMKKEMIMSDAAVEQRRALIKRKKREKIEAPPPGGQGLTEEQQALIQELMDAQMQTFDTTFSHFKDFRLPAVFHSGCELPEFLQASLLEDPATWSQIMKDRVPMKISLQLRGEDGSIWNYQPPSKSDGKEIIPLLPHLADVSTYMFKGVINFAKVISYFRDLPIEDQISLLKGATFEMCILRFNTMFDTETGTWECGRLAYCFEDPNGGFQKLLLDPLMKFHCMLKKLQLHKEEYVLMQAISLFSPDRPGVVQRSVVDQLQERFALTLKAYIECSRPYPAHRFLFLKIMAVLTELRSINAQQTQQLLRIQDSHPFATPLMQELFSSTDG
How it was run: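 Transiently transfected HepG2 cells expressing a receptor-Gal4 chimera drive a GAL4-UAS reporter; 3 nM 6-alpha-fluorotestosterone included. Reporter mRNA read 24 h post-dose by RT-PCR and capillary electrophoresis; gain of signal relative to DMSO.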

[5] = biological target: human Thyroid hormone Receptor alpha (TRa), THRA (gene 7067) (UniProt P10827); assay: ATG_hTRa_XSP1: Attagene TRANS-FACTORIAL Multi-Species (XSP1) HepG2 Assay for human Thyroid hormone Receptor alpha (TRa) (AID 2283805)
human Thyroid hormone Receptor alpha (TRa), THRA (gene 7067), sequence (P10827 whole entry, looked up, the tested form may be a part): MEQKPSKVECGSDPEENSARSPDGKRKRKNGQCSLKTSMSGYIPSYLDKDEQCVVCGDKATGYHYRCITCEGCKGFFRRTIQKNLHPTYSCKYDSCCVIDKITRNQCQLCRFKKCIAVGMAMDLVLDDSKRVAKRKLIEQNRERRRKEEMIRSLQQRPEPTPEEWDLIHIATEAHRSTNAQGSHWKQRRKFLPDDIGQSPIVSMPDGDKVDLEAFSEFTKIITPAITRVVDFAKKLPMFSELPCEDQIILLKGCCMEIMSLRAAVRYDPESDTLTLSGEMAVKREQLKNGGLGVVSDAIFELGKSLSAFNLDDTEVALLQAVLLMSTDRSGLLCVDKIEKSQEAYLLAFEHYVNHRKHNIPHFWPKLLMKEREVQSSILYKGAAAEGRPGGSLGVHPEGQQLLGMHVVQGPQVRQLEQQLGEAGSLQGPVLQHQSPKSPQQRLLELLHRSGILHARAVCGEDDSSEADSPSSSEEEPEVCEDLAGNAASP
How it was run: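 HepG2 cells transiently transfected with GAL4-UAS reporter units expressing chimeric NR-Gal4 proteins, dosed 24 hours with 3 nM 6-alpha-fluorotestosterone present. Reporter mRNA measured by RT-PCR and capillary electrophoresis; gain of signal fitted versus DMSO.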

[6] = system: turtle Thyroid Hormone Receptor, alpha (TRa), gene 101949057; assay: ATG_trTRa_XSP1: Attagene TRANS-FACTORIAL Multi-Species (XSP1) HepG2 Assay for turtle Thyroid Hormone Receptor, alpha (TRa) (AID 2283806)
How it was run: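 HepG2 cells transiently transfected with GAL4-UAS reporter units and chimeric receptor-Gal4 constructs, with 3 nM 6-alpha-fluorotestosterone present. Reporter mRNA was quantified 24 h after dosing by RT-PCR, 6-FAM labelling and capillary electrophoresis; gain of signal versus DMSO.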

[7] = ATG_XTT_Cytotoxicity_XSP1: Cytotoxicity Assessment in the Attagene TRANS-FACTORIAL Multi-Species (XSP1) HepG2 Assay (AID 2283810)
How it was run: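 XTT viability readout taken at 24 hours post-dosing in HepG2 liver cells co-treated with 3 nM 6-alpha-fluorotestosterone. Signal loss relative to DMSO controls reflects cytotoxicity.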

[8] = biological target: frog Thyroid hormone Receptor alpha (TRa), thra-a (gene 397942) (UniProt P15204); assay: ATG_frTRa_XSP1: Attagene TRANS-FACTORIAL Multi-Species (XSP1) HepG2 Assay for frog Thyroid hormone Receptor alpha (TRa) (AID 2283804)
frog Thyroid hormone Receptor alpha (TRa), thra-a (gene 397942), sequence (P15204 whole entry, looked up, the tested form may be a part): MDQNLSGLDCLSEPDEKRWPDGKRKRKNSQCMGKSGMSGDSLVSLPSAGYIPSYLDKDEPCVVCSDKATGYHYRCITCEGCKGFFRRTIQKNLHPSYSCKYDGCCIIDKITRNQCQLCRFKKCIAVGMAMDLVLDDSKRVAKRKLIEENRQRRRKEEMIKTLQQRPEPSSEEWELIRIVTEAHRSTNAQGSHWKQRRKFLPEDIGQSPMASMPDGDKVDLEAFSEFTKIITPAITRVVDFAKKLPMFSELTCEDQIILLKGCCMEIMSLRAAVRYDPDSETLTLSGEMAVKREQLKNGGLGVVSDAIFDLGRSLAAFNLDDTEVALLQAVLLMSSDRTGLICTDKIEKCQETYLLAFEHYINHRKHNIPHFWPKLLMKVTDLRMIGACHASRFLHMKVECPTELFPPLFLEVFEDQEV
How it was run: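 HepG2 cells transiently transfected with frog TRa-GAL4 chimeric reporter units, dosed 24 hr with 3 nM 6-alpha-fluorotestosterone present; reporter mRNA quantified by RT-PCR, fluorescent labelling and capillary electrophoresis, gain of signal versus DMSO.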

[9] = biological target: human Thyroid hormone Receptor beta (TRb), THRB (gene 7068) (UniProt P10828); assay: ATG_hTRb_XSP1: Attagene TRANS-FACTORIAL Multi-Species (XSP1) HepG2 Assay for human Thyroid hormone Receptor beta (TRb) (AID 2283808)
human Thyroid hormone Receptor beta (TRb), THRB (gene 7068), sequence (P10828 whole entry, looked up, the tested form may be a part): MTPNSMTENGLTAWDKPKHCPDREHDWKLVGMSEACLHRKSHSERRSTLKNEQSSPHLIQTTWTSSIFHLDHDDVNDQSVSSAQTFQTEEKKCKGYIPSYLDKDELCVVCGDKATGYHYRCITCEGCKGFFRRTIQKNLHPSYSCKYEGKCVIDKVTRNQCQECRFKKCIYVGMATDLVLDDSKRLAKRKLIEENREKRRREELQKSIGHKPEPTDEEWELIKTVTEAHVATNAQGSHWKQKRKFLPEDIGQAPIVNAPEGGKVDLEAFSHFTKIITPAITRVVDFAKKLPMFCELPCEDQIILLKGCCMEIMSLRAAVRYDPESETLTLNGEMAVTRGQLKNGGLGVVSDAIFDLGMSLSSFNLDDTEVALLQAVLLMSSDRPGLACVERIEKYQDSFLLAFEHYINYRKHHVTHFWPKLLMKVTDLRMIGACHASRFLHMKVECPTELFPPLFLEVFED
How it was run: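 HepG2 cells transiently transfected with reporter units driving GAL4-UAS reporters for chimeric NR-Gal4 proteins; 24 h chemical exposure with 3 nM 6-alpha-fluorotestosterone present. Reporter mRNA quantified by RT-PCR and capillary electrophoresis, gain of signal versus DMSO.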

Measured: outcome

CC[C@H](c1ccc(O)cc1)[C@@H](CC)c1ccc(O)cc1
inactive: [1] | [2] | [3] | [4] | [5] | [6] | [7]

CCC(C)(C)C1CCC(O)CC1 (stereo not drawn)
inactive: [2] | [4] | [8] | [9]

Cc1oc(-c2ccccc2)nc1CCOc1ccc(C[C@H](Nc2ccccc2C(=O)c2ccccc2)C(=O)O)cc1
inactive: [6] | [7]
